55 molecules from ChEMBL document CHEMBL4888484, “Replenishing the malaria drug discovery pipeline: Screening and hit evaluation of the MMV Hit Generation Library 1 (HGL1) against asexual blood stage Plasmodium falciparum ,using a nano luciferase reporter read-out” (2022) can be followed below.

The structures appear in SMILES notation. The campaign covered roughly 150,000 compounds. About 540 (0.36%) showed an effect of 50% or more. Only a selection was taken, and strong results are over-represented in it overall.

This assay relates to Plasmodium falciparum. The experiment in a line: Primary screen in NF54 nanoGlo assay, in single point, at 2uM, 72h; a lower Z score goes with more inhibition. The conditions noted are these: timepoint 72 hour. The class given is functional, Erythrocyte.
By % Inhibition is commonly meant the relative decrease from the control value, in per cent. As for `O=C(Nc1cc(Br)cc(C(F)(F)F)c1)c1ccnnc1`, the “% Inhibition” value is reported as -2% and the Z score turned out to be 0.3.
For `NC(=NCc1csc2ccccc12)N1CCN(c2nccs2)CC1`, the “% Inhibition” value is given as 5% and the Z score turned out to be -0.56.
In the case of `COc1ccc(S(=O)(=O)N2CCC(c3cc(N)on3)CC2)cc1Cl`, the “% Inhibition” value came to 57% and the Z score is -3.68.
On the same counts, the results for `Oc1c2c(nc3ccccc13)CCCCC2` are 25% and -3.15.
With `Cc1ccc(NS(=O)(=O)c2cc(-c3nc(C)c(C)s3)sc2C)c(C)c1`, the “% Inhibition” value is -5% and the Z score came out at 0.62.
The corresponding values for `CN1CCN(c2cc(N3CCN(C(=O)Cc4ccccc4)CC3)ncn2)CC1` are -10% and 0.91.
Turning to `Cc1ccn2c(CN3CCN([C@H]4CCN(Cc5ccccc5)C4)CC3)c(C)nc2c1`, the “% Inhibition” value came to 57% and the Z score was -7.67.
Turning to `COc1ccc(OC)c([C@H]2N(Cc3ccc(F)cc3)CCCN2Cc2ccccc2Cl)c1`, the “% Inhibition” value is given as -3% and the Z score was 0.37.
Take `O=S(=O)(c1cccs1)N1CC[C@H](n2ccnn2)C1`: the “% Inhibition” value was -9% and the Z score amounted to 1.54.
As to `NC1CC(c2cc(N3CCCCCCCC3)ncn2)C1` (stereo not given), the “% Inhibition” value is on record as -23% and the Z score stood at 2.99.
As to `Cc1cc(-c2cncc(CN3CCCCC3)c2)ccc1F`, the “% Inhibition” value came out at 50% and the Z score was -1.27.
On the same counts, the results for `O=C(N/C(=N\c1ccc(F)cc1)N1CCN(Cc2cccc(F)c2)CC1)c1ccccc1` are 2% and -0.32.
The corresponding values for `CNC(=O)[C@@H]1CCCN1C(=O)CNC(=O)c1cccc2c1OCC2` are -5% and 0.71.
Regarding `O[C@@H](CN1CCC(c2ccn[nH]2)CC1)C(F)(F)F`, the “% Inhibition” value is listed as 27% and the Z score was -3.09.
In the case of `Cn1ncc2c1CCCN(c1nccn3nc(C(F)(F)F)cc13)C2`, the “% Inhibition” value is listed as -10% and the Z score was 1.44.
On the same counts, the results for `O=C(Nc1ccc(Cc2ccc(NC(=O)c3ccc(Br)cc3)c(O)c2)cc1O)c1ccc(Br)cc1` are 60% and -1.
The corresponding values for `COc1ccc(F)c(-c2cc(N)nc(N(C)C)n2)c1` are -15% and 2.16.
The corresponding values for `COc1ccccc1OCC(=O)Nc1cc(C)nn1-c1nc2c(c(=O)[nH]1)CCC2` are 1% and -0.14.
On to `CC1CN(C(=O)CN(C)c2cnccn2)CC(C)O1` (stereo not given), for which the “% Inhibition” value is recorded as -5% and the Z score is on record as 0.83.
For the molecule `OC1=Nc2c(ncn2-c2cccnc2)[C@@H](c2ccc(F)c(F)c2)C1`, the “% Inhibition” value was found to be 0% and the Z score was -0.05.
The corresponding values for `CC(C)(C)OC1CC(NCC(=O)NCC2CC2)C1(C)C` (stereo not given) are -5% and 0.8.
On to `COc1ccc(-c2n[nH]c3c2[C@@H](c2ccc(OCc4ccccc4F)cc2)CC(=O)O3)cc1`, for which the “% Inhibition” value was -7% and the Z score was determined as 1.23.
With `COc1ccc(C2CC(c3ccc(C)cc3)n3ncnc3N2C(=O)c2ccccc2)cc1` (stereo not given), the “% Inhibition” value is 32% and the Z score is given as -3.62.
Regarding `CCN(CC)S(=O)(=O)c1ccc2c(c1)nnn2CCNC(=O)Nc1cccc(F)c1`, the “% Inhibition” value was 26% and the Z score was found to be -2.96.
Regarding `Cn1nccc1/C=C1\CC2C3CCc4cc(O)ccc4C3CCC2(C)C1O` (stereo not given), the “% Inhibition” value is 54% and the Z score is listed as -6.08.
Consider `O=C(Nc1cccc2cccnc12)c1ccccn1`, for which the “% Inhibition” value came to 79% and the Z score was -8.04.
With `COc1ccccc1CN1COc2cc3c(cc2C1)OCO3`, the “% Inhibition” value is listed as 56% and the Z score is -4.75.
On the same counts, the results for `CCCN1CCN(CCCNC(=O)c2cc3cc(S(=O)(=O)N(C)C)ccc3n2CC)CC1` are -15% and 2.13.
Take `Cc1nsc2ncc(C(=O)N3CCC(C)CC3)c(N3CCC(C(=O)Nc4cc(F)ccc4F)CC3)c12`: the “% Inhibition” value was found to be 60% and the Z score is on record as -4.06.
The corresponding values for `COc1cc(NC(C)(C)CN2CCOCC2)ncn1` are -11% and 0.99.
Take `O=C(NC[C@]12C[C@H]1COC21CCC1)c1ncoc1-c1ccon1`: the “% Inhibition” value is listed as 5% and the Z score is given as -0.99.
The corresponding values for `CCCCN(CC)C(=O)Nc1cc(Cl)c(OC)cc1OC` are 1% and -0.07.
As for `CC(C)c1nc(O)cc(CN2CCCCC2)n1`, the “% Inhibition” value is 33% and the Z score came out at 1.16.
On to `Cc1cc(NC(=O)c2ccc3c(c2)C(=O)N(C[C@H]2CCCO2)C3=O)no1`, for which the “% Inhibition” value is given as -8% and the Z score amounted to 1.45.
The corresponding values for `O=c1[nH]nc(-c2ccc(Cl)cc2)c2cn(-c3ccc(Cl)cc3)nc12` are -14% and 1.65.
As to `O=C(Cc1ccccc1)N1CCN(c2cc(N3CCCC3)ncn2)CC1`, the “% Inhibition” value is on record as -8% and the Z score is given as 0.94.
Regarding `C[C@@H](CNc1nc(-c2ccccc2)nc2ccccc12)N1CCOCC1`, the “% Inhibition” value amounted to -9% and the Z score is 1.51.
Consider `O=C(N[C@H](c1ccccc1F)C1CCCC1)C1CCN(C(=O)c2ccco2)CC1`, for which the “% Inhibition” value was -9% and the Z score came to 0.87.
For the molecule `C[C@@H](NCc1ccc2c(c1)COC(C)(C)O2)c1cccc(O)c1`, the “% Inhibition” value is given as -21% and the Z score is 2.42.
Regarding `Cc1cc(C(=O)N[C@@H]2COC(C)(C)C2)n(C2CCOCC2)n1`, the “% Inhibition” value came out at 3% and the Z score is given as -0.34.
In the case of `COc1ccc(C2CN(Cc3ccccn3)CC2CN(Cc2ccc(F)cc2)C(C)=O)cc1` (stereo not given), the “% Inhibition” value came out at 15% and the Z score is -1.72.
The corresponding values for `C[C@@H](CNc1nc(-c2ccccc2)nc2nc(-c3ccc(Cl)cc3)oc12)N1CCOCC1` are -17% and 2.25.
On to `Nc1ccc(-c2ccc(NC3CCCC3)nn2)cn1`, for which the “% Inhibition” value is given as -16% and the Z score came to 1.48.
As to `C[C@@H](NC(=O)NC1CCc2[nH]cnc2C1)c1ccc(F)cc1` (stereo not given in full), the “% Inhibition” value is reported as -10% and the Z score is 1.89.
For `Cn1c(=O)c2c(-c3ccc(Br)cc3)n(-c3cccc4cccnc34)cc2n(C)c1=O`, the “% Inhibition” value was -4% and the Z score is on record as 0.72.
For the molecule `Cc1ccc(-c2cccc(C(=O)NCC3CCOCC3)c2)c(C)n1`, the “% Inhibition” value worked out at -2% and the Z score is listed as 0.22.
For `CC(C)N(C)C(=O)C1CCN(C(=O)[C@@H](N)C(C)(C)C)CC1`, the “% Inhibition” value is given as -1% and the Z score is on record as 0.1.
In the case of `O=C1c2ccccc2C(c2ccc(NC(=O)c3cccc4ccccc34)cc2)(c2ccc(NC(=O)c3cccc4ccccc34)cc2)c2ccccc21`, the “% Inhibition” value came to 95% and the Z score was -13.49.
As for `Cc1ccc(NC(=O)c2c(C)nc3sc(C(=O)NCc4ccccc4)c(N)c3c2-c2ccccc2Cl)c(C)c1`, the “% Inhibition” value is 90% and the Z score was -8.85.
On to `CN1CCC(NCCOCc2ccc(Cl)cc2Cl)CC1`, for which the “% Inhibition” value is listed as 0% and the Z score came to 0.
Regarding `COc1cc(C)c(-c2ccc(C(=O)N3CCCCCC3)cc2)cn1`, the “% Inhibition” value amounted to -10% and the Z score is recorded as 1.56.
Take `CN1CCC(N2CCC[C@H]2c2nc(-c3ccc(F)cn3)no2)CC1`: the “% Inhibition” value is listed as 15% and the Z score is recorded as -1.76.
With `CCc1nccc(CN2CCC[C@H](CS(C)(=O)=O)C2)n1`, the “% Inhibition” value is given as -20% and the Z score came out at 2.11.
In the case of `CN1CC[C@@]2(CCC1=O)CN(c1ccnc3ccc(Cl)cc13)CCN2C`, the “% Inhibition” value is -4% and the Z score was found to be 0.66.
As to `C[C@H](Nc1nc(N(C)C)nc2ccccc12)c1ccccc1`, the “% Inhibition” value is given as -5% and the Z score is 0.67.
